Source: PubChem BioAssay
Only some compounds are listed: those with a hit (about 6.3% of all), similar ones and a draw of the others.
RORgamma inh – ROR gamma (mouse) transcription inhibition; actives 5.4% (n = 310,000); P51450; AID 2551; Drosophila S2 Gal4-RORgamma UAS-luciferase reporter, 20 h; Potency, µM (highest dose often 53.6 µM), actives largely listed as inhibitors; further: nearly all actives have a fitted effect of over 60% in size
Target sequence (P51450 whole entry, looked up, the tested form may be a part): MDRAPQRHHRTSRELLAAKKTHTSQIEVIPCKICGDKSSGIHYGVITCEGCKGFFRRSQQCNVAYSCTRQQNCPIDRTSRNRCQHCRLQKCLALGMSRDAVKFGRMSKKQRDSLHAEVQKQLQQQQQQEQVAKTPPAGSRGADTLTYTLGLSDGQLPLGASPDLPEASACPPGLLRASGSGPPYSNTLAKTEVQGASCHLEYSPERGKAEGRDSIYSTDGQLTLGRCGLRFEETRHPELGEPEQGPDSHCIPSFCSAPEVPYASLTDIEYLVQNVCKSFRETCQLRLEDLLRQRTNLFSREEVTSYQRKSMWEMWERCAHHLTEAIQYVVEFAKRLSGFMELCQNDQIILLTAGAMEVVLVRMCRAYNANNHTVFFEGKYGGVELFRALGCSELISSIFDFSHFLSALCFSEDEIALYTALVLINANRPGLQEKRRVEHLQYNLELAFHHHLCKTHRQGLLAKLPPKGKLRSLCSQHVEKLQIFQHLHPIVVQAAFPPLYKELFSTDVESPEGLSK
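Drosophila Schneider cells stably carrying a metallothionein-driven Gal4 DBD–ROR gamma fusion and a UAS-Photinus luciferase reporter were exposed to compound for 1 hr, then induced with copper sulfate (700 uM final) for 20 hr at ambient temperature before luminescence reading.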
ATXN2 expr inh – inhibitors of ATXN2 expression | HEK-293 ATXN2-luciferase reporter, luminescence, 24 h | Potency, µM (titrated, usually from 57 µM), hits mostly inhibitors | actives 0.72% (n = 360,000); further: nearly all actives have a fitted effect of over 55% in size
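qHTS (up to 57 uM final) was run with 24 h compound exposure of reporter cells at 37 °C. Each well was multiplexed: SteadyGlo luminescence measured ATXN2-luciferase expression after a fluorogenic Gly-Phe-AFC viability readout (25 uM final).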
S2 tox – reduces viability in counter-screen for ATXN expression inhibitors; S2 cells (HEK-293 line with an ATXN2-luciferase reporter) viability, CellTiter-Fluor protease fluorescence, 24 h; Potency, µM (top dose mostly 56.7 µM), actives largely listed as cytotoxic; actives 0.49% (n = 400,000); AID 651635; further: nearly all actives have a fitted effect of over 40% in size
TGFb inhibitor – inhibitors of TGF-b signaling. Potency, µM (highest dose often 46.1 µM), hits mostly inhibitors. HepG2 CAGA-GFP TGF-b/SMAD3 reporter, GFP fluorescence, 18 h; TGF-beta stimulated, 500 pg/mL final. AID 588855. actives 1.2% (n = 410,000); further: nearly all actives have a fitted effect of over 65% in size
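Inhibition of TGF-beta-driven CAGA-GFP reporter expression in HEPG2 cells is measured by cellular GFP fluorescence after 18 h stimulation with 500 pg/mL recombinant TGF-beta in 1% FBS medium at 37 degrees C.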
Gal4-VP16 FLuc – inhibits Gal4-VP16 luciferase reporter, ROR gamma counter-screen. Drosophila S2 Gal4-VP16 UAS-luciferase, luminescence, 20 h. Potency, µM (series often up to 53.6 µM), hits mostly inhibitors. actives 3.5% (n = 310,000). AID 2546;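 further: Gal4-VP16 expression switched on by copper sulfate through the metallothionein promoter; nearly all actives have a fitted effect of over 50% in size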
HepG2 tox – HepG2 cytotoxicity, counter-screen for TGF-b inhibitors; Potency, µM (series often up to 46.1 µM), most hits filed as cytotoxic; actives 0.76% (n = 410,000); HepG2 CAGA-GFP viability, ATP luminescence, 18 h; AID 588856
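HepG2 CAGA-GFP cells (1000/well, DMEM with 1% FBS) received compound, then TGF-beta at 500 pg/mL final, and were incubated 18 hours at 37 degrees C. Viability was read by CellTiter-Glo luminescence. Media-only wells were set as complete cell-killing and DMSO as no toxicity.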
Hits are given with their value; - = inactive; ? = inconclusive; . = no result shown; [ ] = another dose, or the depositor's remark. The call rests on the fitted dose curve; in most records, active means well fitted curve in the direction sought with a large enough effect; inconclusive means small, poorly fitted or top-dose-only effect, or another doubt; inactive means no such curve, though single readings can be large; an effect the other way counts as inactive or inconclusive.

SMILES	RORgamma inh	ATXN2 expr inh	S2 tox	TGFb inhibitor	Gal4-VP16 FLuc	HepG2 tox
CNC(=S)N/N=C(\C)c1ccc2c(c1)OCCO2	2.8µM	-	-	-	8.9µM	-
COc1cc(C(=O)n2nc(C)c(Sc3ccc(Cl)cc3)c2C)cc(OC)c1OC	.	.	.	-	.	-
CCN(CC)c1ccc(CNc2nc3ccccc3n2CCN2CCCCC2)cc1	8.9µM	?	?	?	?	-
CCN(CC)c1ccc(/C=N/NC(=O)c2nnn(-c3nonc3N)c2C(C)C)c(O)c1	3.5µM	?	-	?	5µM	-
Cc1cnc(-n2ncc(C(=O)NCc3ccncc3)c2C2CC2)nc1-c1cccs1	.	.	-	.	.	.
CCCCNC(=O)/C(=C\c1ccc([N+](=O)[O-])o1)NC(=O)c1ccccc1	?	?	-	?	-	-
COc1ccc(NC(=O)C2CC(=O)N/C(=N/NC(=O)c3ccc(Cl)cc3)S2)cc1 (configuration not stated)	1.3µM	-	-	-	-	-
CC1(C(=O)NCc2cccs2)CCN1C(=O)Cc1ccc(Cl)cc1Cl (configuration not stated)	.	-	-	-	.	-
CCN(CC)S(=O)(=O)c1ccc(N/N=C/c2cccnc2)nc1	-	.	-	-	-	-
CN1C(=O)/C(=C/c2ccc(OCc3cccc(F)c3)cc2)NC1=S	7.1µM	-	-	-	?	-
CN1CCC(C)(C(=O)Nc2ccc3c(c2)OCCO3)C1 (configuration not stated)	.	-	-	-	.	-
CC1=C(C(=O)N(C(C)C)C(C)C)CC(CC(=O)NCc2cccs2)C(=O)N1Cc1ccc(F)cc1 (configuration not stated)	.	-	-	?	.	-
Clc1ccc(/C=N/Nc2nc(Cl)nc3ccccc23)cc1	-	-	-	-	?	-
CC(=O)c1ccc(NC(=S)NC(C)c2ccc(Cl)cc2Cl)cc1 (configuration not stated)	11µM	-	?	?	-	-
Cc1sc(NC(=O)CN2CCCC2)nc1-c1ccc2c(c1)CCN2C(=O)c1cccc(F)c1	11µM	?	?	-	?	-
CCOC(=O)CSc1ccc(-c2nc3cc(C)c(C)cc3[nH]2)cn1	18µM	-	-	?	?	-
CCOC(=O)C1=C(COC(=O)[C@@H]2CCCN2S(=O)(=O)c2ccc(C)cc2)NC(=O)NC1C (some centres not stated)	-	-	-	-	-	-
CCCCC(=O)O[C@]1(C(=O)CO)[C@H](C)C[C@H]2[C@@H]3CCC4=CC(=O)C=C[C@]4(C)[C@@]3(F)[C@@H](O)C[C@@]21C	7.94µM	.	.	.	?	.
O=C(CNC(=O)c1ccncc1)N/N=C/c1cc(Br)ccc1O	-[10 µM]	?	?	?	-	-
Cc1cc(C)c2c(c1)/C(=N/NC(=S)Nc1ccc(F)cc1)CCC2	-	-	-	-	16µM	-
CC(=O)Nc1ccccc1/C=C/c1ccc2c(C)ccc(O)c2n1	8.9µM	-	-	-	28µM	-
Cc1ccc2c(c1)C(=O)C(=O)N2CCCOc1ccccc1	-	-	-	18µM	-	-
CCc1nc2c(OCc3ccc(F)c(F)c3)cccn2c1N(C)C(=O)C1CC1	.	-	-	?	.	-
CCNc1ncc2nc(-c3ccc(OC)cc3)c(=O)n(C)c2n1	-	.	.	.	-	.
CCOC(=O)C1CCN(c2cc3c(cc2NC(=O)c2ccc(OC)c(OC)c2)n(C)c(=O)n3C)CC1	-	-	-	-	-	-
SMILES	RORgamma inh	ATXN2 expr inh	S2 tox	TGFb inhibitor	Gal4-VP16 FLuc	HepG2 tox
COc1ccccc1CN1CCCC2(CCNCC2)C1	-	.	.	.	-	.
CC1=C(C(=O)c2ccccc2)C(c2cn(-c3ccccc3)nc2-c2ccc(Cl)cc2)NC(=S)N1 (configuration not stated)	5.6µM	-	?	-	3.5µM	-
C[C@H](CO)N1C[C@H](C)[C@H](CN(C)C(=O)Nc2ccc(C(F)(F)F)cc2)OCc2cnnn2CCCC1=O	.	-	-	-	.	-
CC(C)(C)C1CCc2c(sc(NC(=O)CCC(=O)O)c2C(=O)Nc2ccccc2C(F)(F)F)C1 (configuration not stated)	.	.	.	?	.	16µM
CSc1ccc(/C=C/C(=O)c2ccc(O)cc2)cc1	0.501µM	-	-	?	1.12µM	-
CCOc1ccc(S(=O)(=O)Nc2cc3c(C(=O)OC)c(COC)oc3c3ccccc23)cc1	.	?	?	-	.	-
O=C(NCCCCNC(=O)c1ccco1)c1ccco1	-	-	-	-	-	-
Oc1c(C(Nc2cccc(C(F)(F)F)c2)c2cccnc2)ccc2cccnc12 (configuration not stated)	2.5µM	?	-	?	2.8µM	-
O=C(Cc1cccs1)N/N=C\c1ccc([N+](=O)[O-])s1	?	.	?	?	?	-
COc1cccc(-c2cnc(-c3ccncc3)nc2C2CCN(C(=O)Cc3csc(C)n3)CC2)c1	.	.	-	.	.	.
Cc1cc2c(c(-c3cnccn3)c1)OC(CNC(=O)c1ccccc1C(F)(F)F)C2 (configuration not stated)	.	.	-	.	.	.
COc1ccc(CCn2c(=S)[nH]c3ccc(N4CCOCC4)cc3c2=O)cc1OC	13µM	-	.	?	?	-
C=CS(=O)(=O)N(Cc1ccccc1Br)[C@H](CO)CC(C)C	.	?	32µM	?	.	-
CCC1=NN(C(=O)c2ccc(Cl)cc2)C(O)(c2ccccc2)C1 (configuration not stated)	?	.	?	?	10µM	-
COCCN1C[C@@H](CO)O[C@@H](n2cnc3c(NCc4ccc(F)cc4)ncnc32)C1	.	-	-	-	.	-
COCC(=O)Nc1cc(C(=O)N2CCc3sccc3C2)c2c(c1)nc(-c1ccncc1)n2C	.	.	-	.	.	.
NC[C@H]1O[C@H](O[C@H]2[C@H](O[C@@H]3O[C@H](CO)[C@@H](O)[C@H]3O)C(O)[C@H](N)C[C@@H]2N)[C@H](N)[C@@H](O)[C@@H]1O (some centres not stated)	.	-[11.3 µM]	-[11.3 µM]	.	.	.
CCc1nnc(NC(=O)[C@@H]2CCCN2C(=O)c2cccs2)s1	.	.	.	-	.	-
CC(C)NS(=O)(=O)c1ccc(NC(=S)NC(=O)c2ccc(-c3ccccc3)cc2)cc1	7.1µM	-	?	-	?	-
Cc1ccc2cccc(NC(=O)c3ccc(-c4cc(Cl)ccc4Cl)o3)c2n1	.	-	-	-	.	-
Cc1ccc(C)c(NC(=S)N2CCCCCC2)c1	12.6µM	-	-	-	?	-
O=C(CN1CCCC1)N/N=C/c1c(O)ccc2ccccc12	3.16µM	2.82µM	?	-	3.16µM	-
CCOc1ccc(OCCn2c(=S)[nH]c3c(N)ncnc32)cc1	2.5µM	-[11.3 µM]	-	-	-	-
O=C(NCc1ccc(F)cc1)OC1CC2CC1[C@H]1CCCCN1C2=O (some centres not stated)	.	-	-	.	.	.
CCc1cc(-c2n[nH]c(C)c2-c2ccc3c(c2)OCCO3)c(O)cc1O	13µM	6.1µM	.	.	?	.
CCN(CC)Cc1nc2c(c(=O)[nH]1)C1(CCCCC1)Cc1ccccc1-2	11.2µM	-	-	-	11.2µM	-
CCN(Cc1ccccc1)C(=O)Cn1c(=O)oc2cc(S(=O)(=O)N3CCCCCC3)ccc21	.	.	.	.	.	-
COC1=CC(=O)c2nc(Cl)ccc2C1=O	.	3.2µM	?	0.89µM	.	1.3µM
CC1Oc2ccc(C#N)cc2N(Cc2ccc(F)cc2)C1=O (configuration not stated)	.	-	?	-	.	-
